Laboratory results taken from PubChem BioAssay AID1460 (National Center for Advancing Translational Sciences (NCATS), 2008).
The whole screen tested about 270,000 compounds, of which about 5,800 (2.1%) were called active. Not shown: some 16% with an inconclusive outcome. Calls come from the whole dose curve; as a rule, active = well fitted inhibition curve with a large enough effect; inconclusive = small, poorly fitted or top-dose-only effect; inactive = flat fitted curve, though single readings scatter. The entries come from a sample that favours actives as a whole.

Target: Microtubule-associated protein tau (Homo sapiens) (UniProt P10636)
Test: qHTS for Inhibitors of Tau Fibril Formation, Thioflavin T Binding; note: nearly all actives have a fitted effect of over 55% in size
Details: recombinant tau K18 P301L (four-repeat tau fragment), heparin-induced fibrillization, ThT fluorescence; series mostly up to 57.4 µM
How it was run: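 K18 P301L tau (15 uM + 0.24 uM Alexa 594-tagged), heparin 20 uM, NaOAc pH 7, 6 h 37 C; ThT 30 uM, 1 h RT, ex 450/em 510 nm.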
Potency is the fitted concentration of half-maximal effect.

Microtubule-associated protein tau (Homo sapiens), sequence (P10636 561-689 P618L limits assumed): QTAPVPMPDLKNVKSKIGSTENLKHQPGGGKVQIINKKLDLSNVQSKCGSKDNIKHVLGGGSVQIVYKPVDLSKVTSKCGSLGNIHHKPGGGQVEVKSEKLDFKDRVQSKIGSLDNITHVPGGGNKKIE

Potency, inactive:
O=C(Nc1nc2ccccc2s1)c1ccc2c(c1)OCO2
COc1ccccc1-c1nnc(SCC(N)=O)o1
Cc1cn(C)c(CC(=O)NCc2ccc(Cl)cc2)c1C(=O)O
CC1=Nc2cc(C(=O)NCc3ccc(C)cc3)ccc2Sc2ccc(Cl)cc21
CC(CCO)Nc1nc2c([nH]1)c(=O)n(C)c(=O)n2C (configuration not stated)
Cc1ccc2cccc(NC(=O)C(C)Oc3ccc(C)c(C)c3)c2n1 (configuration not stated)
O=c1[nH]n(-c2ccc([N+](=O)[O-])cc2)c(=O)c2ccccc12
CCCN1C(=O)C(O)(CC(=O)c2ccc(CC)cc2)c2cc(Br)ccc21 (configuration not stated)
CCc1ccc(NC(=O)CSc2nc3c([nH]c4ccccc43)c(=O)n2-c2cccc(OC)c2)cc1
CCn1cc2nc(SCc3ccccc3Cl)n(CCc3ccccc3)c(=O)c2n1
CCCOc1ccc(N2CC(C(=O)Nc3ccccn3)CC2=O)cc1 (configuration not stated)
O=C(O)c1ccc2c(c1)C(=O)N(NC(=O)c1ccc(O)cc1)C2=O
Cc1ccccc1OCCSc1nc2ccc(NC(=O)c3ccco3)cc2s1
CCCCc1nnc(NC(=O)CSc2nc(C)cc(=O)[nH]2)s1
CCOC(=O)N1CCc2c(sc3c2C(=O)NC(c2ccccc2F)N3)C1 (configuration not stated)
Cc1ccc2nc(COc3cccc(NC(=O)Nc4ccc(C)c(Cl)c4)c3)cc(=O)n2c1
CCOC(=O)c1[nH]c2ccc(OC)cc2c1NC(=O)CCN1CCN(Cc2ccccc2)CC1
NS(=O)(=O)c1ccc2nc(NC(=O)COc3ccccc3)sc2c1
CCOC(=O)c1csc(NC(=O)Nc2cccc(OC)c2)n1
COc1ccc(Cc2nc3ccc(C(=O)NCc4ccccc4C)cc3o2)cc1
COc1ccccc1OCCNC(=O)c1cc([N+](=O)[O-])cc([N+](=O)[O-])c1
COc1cccc(CC(=O)Nc2ccc(-c3csc(C)n3)cc2)c1
Cc1nn(CC(=O)N/N=C/c2ccc(F)cc2)c(C)c1[N+](=O)[O-]
CNc1nc(-c2ccccc2OC)nc2ccccc12
O=[N+]([O-])c1cc(-c2nc(-c3ccccc3)no2)ccc1NCc1ccco1
Cc1ccc(CCNC(=O)c2nnc(Cc3cccc(F)c3)o2)cc1
CC(C)CCNC(=O)CSc1nc2ccccc2nc1Cc1ccc(Cl)cc1
Nc1ccccc1Sc1ccc(C(F)(F)F)cc1[N+](=O)[O-]
CCc1ccccc1NC(=O)CSc1nnc(-c2ccccc2)c(-c2ccccc2)n1
CCOc1ccccc1C(=O)Nc1ccc(S(=O)(=O)N2CCCCC2c2cccnc2)cc1 (configuration not stated)
Cc1n[nH]c(=O)nc1N/N=C/c1cccs1
O=C(O)Cc1sc(-c2ccc(C(=O)O)cc2)nc1-c1ccccc1
CC(=O)NC(Cc1ccccc1)C(=O)NC1CCN(c2ncccc2[N+](=O)[O-])CC1 (configuration not stated)
COc1ccc(-c2nc(SCC(=O)N3CCCCC3C)n[nH]2)cc1 (configuration not stated)
Cc1c(-c2nsc(NC(=O)c3cccc(Cl)c3)n2)nnn1-c1ccccc1C(F)(F)F
CC(=O)N/C(=C/c1ccc(Cl)cc1)C(=O)NCCc1c[nH]c2ccccc12
Cc1ccc(NC(=O)CSc2nc3c(c(=O)[nH]2)CN(Cc2ccc4c(c2)OCO4)CC3)cc1C
Cc1noc(/C=C/N(C)C)c1S(=O)(=O)N1CCCC(C(=O)Nc2cccc(F)c2)C1 (configuration not stated)
CC1(C)CC(=O)c2ccc(O)cc2O1
CCCCN(C)c1nnc(NC(=O)Nc2ccc(Br)c(C)c2)s1
CCCn1ccc2c(OCC(=O)NCc3ccc(F)cc3)cccc2c1=O
O=C(COc1ccc(Cl)cc1)Nc1ccccc1OCc1cc(=O)n2ccccc2n1
COc1ccc(N2CCN(C(C)=C3C(=O)c4ccccc4C3=O)CC2)cc1
CCC(=O)Nc1c(C(=O)N2CCN(c3ccc(F)cc3)CC2)oc2ccccc12
Cc1ccc(C(=O)N2CCc3cc(CNC(=O)c4ccc(Br)cc4)ccc32)cc1
CCc1ccc(NC(=O)c2nn(-c3ccc(C)cc3)c(=O)n(C)c2=O)cc1
CCOc1cccc(CC(=O)N2CCc3c([nH]c4ccccc34)C2c2ccc(OC)cc2)c1OCC (configuration not stated)
O=C(CSc1nc2c(c(=O)[nH]1)CN(Cc1ccc(F)cc1)CC2)Nc1ccccc1Cl
CC(=O)c1ccc(NC(=O)CSc2c(C(C)C)cnc3c2c(=O)n(C)c(=O)n3C)cc1
COc1ccc(N2CCN(C(=O)CSc3nc4cc(OC)c(OC)cc4cc3C#N)CC2)cc1
O=C(Cn1cnc2c(oc3ccccc32)c1=O)Nc1ccc(OC(F)(F)F)cc1
O=C(Nc1cccc2ncccc12)C(Cl)(Cl)Cl
Cc1ccc2c(=O)c(C(=O)c3ccc(Cl)cc3)cn(CC(=O)NC3CCCCC3)c2n1
Cc1cc(Oc2ccccc2)nc(N2CCOCC2)n1
Cc1ccc2c(c1)N(CC(=O)NCCCN1CCCCC1)C(=O)c1cccnc1O2
COc1ccc(Br)cc1/C=N/n1c(C)nnc1C
CCN1CCC(N(Cc2ccc(F)cc2)C(=O)Nc2cc(C)ccc2C)CC1
O=C(CCc1nc(CN2CCN(S(=O)(=O)c3ccc(Cl)cc3)CC2)no1)N1CCCCC1
O=C(CSc1nc(=O)[nH]c2c1CCCC2)Nc1cc(C(F)(F)F)ccc1Cl
COc1cc(C(=O)NCCc2csc3nc(-c4ccccc4C)nn23)cc(OC)c1OC
O=C(Nc1cc(S(=O)(=O)N2CCOCC2)ccc1Cl)c1cc(=O)c2ccccc2o1
Cc1csc2nc(COC(=O)c3ccc(NC(=O)COc4ccccc4F)cc3)cc(=O)n12
CCn1cc(C(=O)NCc2ccc(C)cc2)c(=O)c2cc(S(=O)(=O)N3CCc4ccccc4C3)ccc21
Cc1ccc2nc(COc3cccc(NC(=O)c4cccc(Cl)c4)c3)cc(=O)n2c1
COc1ccc(S(=O)(=O)c2c(Nc3ccc(C)cc3)sc(C(=O)c3ccc(C)cc3)c2N)cc1
CN(C)S(=O)(=O)c1cccc(C(=O)Nc2cccnc2)c1
CCc1nc2onc(C)c2c(=O)n1CC(=O)O
O=C(CSc1nc2c(c(=O)[nH]1)CN(Cc1ccc3c(c1)OCO3)CC2)Nc1cc(F)ccc1F
CCOC(=O)c1sc(=S)n(-c2cccc(OC)c2)c1N
O=C(Nc1ccccc1F)C(c1ccccc1)N1Cc2ccccc2C1=O (configuration not stated)
COc1ccc2cc1Oc1ccc(cc1)C[C@H]1c3cc(c(OC)cc3CCN1C)Oc1c(O)c(OC)cc3c1[C@H](C2)N(C)CC3
COC(=O)c1cc(NC(=O)c2sc3ccccc3c2Cl)cc(C(=O)OC)c1
O=C(Nc1ccccc1Cl)N1CCC(CN2CCCC2)CC1
Cc1ccc(S(=O)(=O)c2c(Nc3cccc(Cl)c3)sc(C(=O)c3ccc4c(c3)OCO4)c2N)cc1
CN(C(=O)CSc1nc2ccc(NC(=O)COc3ccccc3)cc2s1)c1ccccc1
CCCCn1c(=O)c2oc3ccccc3c2n(CC(=O)Nc2ccccc2OC)c1=O
Cc1ccc2cccc(NC(=O)c3ccc(OC(C)C)cc3)c2n1
Cc1nn(-c2ccc(N3CCCCC3)nn2)c(C)c1CCC(=O)NCc1ccccc1F
CCOC(=O)C1CCN(C(c2ccc(F)cc2)c2sc3nc(-c4ccco4)nn3c2O)CC1 (configuration not stated)
CCCCOC(=O)/C(C#N)=C/c1ccc(-c2cccc(C(F)(F)F)c2)o1
CCOc1cccc(CNC(=O)c2ccc(N3CCCC3)c(NC(=O)Nc3ccccc3CC)c2)c1

Potency, active:
S=C(c1ccc(-c2ccccc2)o1)N1CCCCC1 15.8 µM
C(=N\N1CCN(c2ccccn2)CC1)/C1=C(N2CCOCC2)C(=C/c2ccccc2)/CC1 11.2 µM
O=C1/C(=C/c2ccc3c(c2)OCO3)CCC/C1=C\c1ccc2c(c1)OCO2 3.98 µM
C(=N\Nc1ccc2ccccc2n1)/c1ccc2c(c1)OCO2 10 µM
O=C(/C=C/c1ccc(Cl)c([N+](=O)[O-])c1)c1ccc(O)cc1 15.8 µM
CCOC(=O)C1=NO[C@@]2(C=C(Br)C(=O)[C@H]3O[C@H]32)C1 15.8 µM
COc1ccc(-c2csc(Nc3ccc(O)cc3)n2)cc1 7.94 µM
Oc1ccc2ccccc2c1N=Nc1nccs1 7.94 µM
COc1ccc(OC)c(Nc2nc(-c3ccc(O)c(O)c3)cs2)c1 10 µM
COc1ccc(/C=N/N=C2/C(=O)Nc3ccccc32)cc1O 10 µM
CCOc1ccc(C(=O)Nc2ccc3nc4c(c(Nc5ccccc5OC)c3c2)CCCC4)cc1 14.1 µM
Cc1c(N=Nc2ccc(N(C)C)cc2)c(=O)n(-c2ccccc2)n1C 15.8 µM
O=C(Nc1nc(-c2ccncc2)cs1)C1COc2ccccc2O1 (configuration not stated) 28.2 µM
COc1cc(Br)cc(/C=N/c2ncn[nH]2)c1O 14.1 µM
COc1ccc(Cl)cc1C(=O)NNC(=S)NC(=O)/C=C/c1ccco1 11.2 µM
CCc1ccc2nc3sc(C(=O)Nc4nnc(CC)s4)c(N)c3cc2c1 3.98 µM
Oc1ccc(N=Cc2c(O)ccc3ccccc23)cc1 12.6 µM
CN(C)c1ccc(/C=C/C(=O)c2ccc(O)cc2)cc1[N+](=O)[O-] 4.47 µM
c1ccc(CSc2nnc(-c3ccco3)c(-c3ccco3)n2)cc1 7.94 µM
C=CC(C1=CC(=O)C=CC1=O)c1ccc(O)cc1 (configuration not stated) 28.2 µM
Cc1cccc(Oc2c([N+](=O)[O-])c(=O)n(C)c3ccccc23)c1 14.1 µM
